The panel holds about 83,000 compounds, 20% with a hit somewhere; the sample as a whole holds those more often.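 Cell lines were cultured in 96-well plates, exposed to a single compound concentration, and assessed for percent growth 48 hours later.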 A number with no mark means an inactive call. The source made the active and inactive calls. How the source made its calls: active means growth percent below 10; inactive means the rest.
Legend:
Assay in all cases: NCI-60 one-dose screen, 48 h (100 = growth as untreated, 0 = no growth, -100 = all killed)
Details in all cases: 10 µM
HCT-15 colon = system: HCT-15 colon
HT29 colon = system: HT29 colon
SNB-75 CNS = system: SNB-75 CNS
SNB-19 CNS = system: SNB-19 CNS
U251 CNS = system: U251 CNS
PC-3 prostate = system: PC-3 prostate
SK-MEL-5 melanoma = system: SK-MEL-5 melanoma
UACC-62 melanoma = system: UACC-62 melanoma
LOX IMVI melanoma = system: LOX IMVI melanoma
SK-MEL-28 melanoma = system: SK-MEL-28 melanoma

NC(=O)c1ccc(Br)o1
growth (HCT-15 colon): 94.1% | growth (HT29 colon): 95.7% | growth (SNB-75 CNS): 95.3% | growth (SNB-19 CNS): 109% | growth (U251 CNS): 105% | growth (PC-3 prostate): 102% | growth (SK-MEL-5 melanoma): 102% | growth (UACC-62 melanoma): 101% | growth (LOX IMVI melanoma): 98.1% | growth (SK-MEL-28 melanoma): 107%

CC(C)(C)c1ccc(OCCCCCCN2CCNCC2)cc1
growth (HCT-15 colon): 6.25% (active) | growth (HT29 colon): 25% | growth (SNB-75 CNS): 53.7% | growth (SNB-19 CNS): 66.2% | growth (U251 CNS): 30.7% | growth (PC-3 prostate): 39.6% | growth (SK-MEL-5 melanoma): 50.4% | growth (UACC-62 melanoma): -32.2% (active) | growth (LOX IMVI melanoma): -16.7% (active) | growth (SK-MEL-28 melanoma): 59.1%

O=C(Nc1ccc(OS(=O)(=O)Cc2ccccc2)cc1)C12CC3CC(CC(C3)C1)C2
growth (HCT-15 colon): 56.8% | growth (HT29 colon): 9.75% (active) | growth (SNB-75 CNS): 114% | growth (SNB-19 CNS): 91.4% | growth (U251 CNS): 67.7% | growth (PC-3 prostate): 55.6% | growth (SK-MEL-5 melanoma): 63.3% | growth (UACC-62 melanoma): 81.6% | growth (LOX IMVI melanoma): 68% | growth (SK-MEL-28 melanoma): 103%

O=C(Nc1ccc(Oc2ccc(Nc3nc4ccccc4s3)cc2)cc1)Nc1ccc(Cl)c(Cl)c1
growth (HCT-15 colon): 20.7% | growth (HT29 colon): 31.7% | growth (SNB-75 CNS): 44.1% | growth (SNB-19 CNS): 27.1% | growth (U251 CNS): 29.5% | growth (PC-3 prostate): 23.4% | growth (SK-MEL-5 melanoma): 34.3% | growth (UACC-62 melanoma): 21.1% | growth (LOX IMVI melanoma): 26.2% | growth (SK-MEL-28 melanoma): 45.9%

COc1cc(Cl)cc(-c2nn(-c3cccc(NC(=O)Nc4cccc(C(F)(F)F)c4)c3)cc2-c2ccncc2)c1
growth (HCT-15 colon): 7.83% (active) | growth (HT29 colon): 5.75% (active) | growth (SNB-75 CNS): 12.5% | growth (SNB-19 CNS): 16.1% | growth (U251 CNS): 4.59% (active) | growth (PC-3 prostate): -9.92% (active) | growth (SK-MEL-5 melanoma): 5.3% (active) | growth (UACC-62 melanoma): -11.5% (active) | growth (LOX IMVI melanoma): 4.64% (active) | growth (SK-MEL-28 melanoma): 14.1%

N#Cc1c(-c2ccccc2)nc(SCC(=O)N2CCOCC2)[nH]c1=O
growth (HCT-15 colon): 103% | growth (HT29 colon): 106% | growth (SNB-75 CNS): 61.4% | growth (SNB-19 CNS): 111% | growth (U251 CNS): 105% | growth (PC-3 prostate): 98.1% | growth (SK-MEL-5 melanoma): 102% | growth (UACC-62 melanoma): 100% | growth (LOX IMVI melanoma): 91.9% | growth (SK-MEL-28 melanoma): 114%

CN(C)CCCN(Cc1ccccc1O)C(=S)Nc1ccc(Cl)cc1
growth (HCT-15 colon): 93% | growth (HT29 colon): 106% | growth (SNB-75 CNS): 79.5% | growth (SNB-19 CNS): 94.7% | growth (U251 CNS): 101% | growth (PC-3 prostate): 93.8% | growth (SK-MEL-5 melanoma): 91.3% | growth (UACC-62 melanoma): 108% | growth (LOX IMVI melanoma): 98.4% | growth (SK-MEL-28 melanoma): 109%

C/C(=N\NC(=O)c1sc(=S)n(C)c1N)c1cc2ccccc2o1
growth (HCT-15 colon): 48% | growth (HT29 colon): 36.6% | growth (SNB-75 CNS): 53% | growth (SNB-19 CNS): 89.9% | growth (U251 CNS): 56.5% | growth (PC-3 prostate): 45.5% | growth (SK-MEL-5 melanoma): 43.1% | growth (UACC-62 melanoma): 71.3% | growth (LOX IMVI melanoma): 25.6% | growth (SK-MEL-28 melanoma): 71.8%

Nc1nsc(C(=O)c2ccc(O)cc2)n1
growth (HCT-15 colon): 102% | growth (HT29 colon): 106% | growth (SNB-75 CNS): 101% | growth (SNB-19 CNS): 103% | growth (U251 CNS): 93.5% | growth (PC-3 prostate): 76.1% | growth (SK-MEL-5 melanoma): 97.9% | growth (UACC-62 melanoma): 89% | growth (LOX IMVI melanoma): 89.3% | growth (SK-MEL-28 melanoma): 100%

Nc1c(CNCc2nnn(Cc3ccccc3)c2N)nnn1Cc1ccccc1
growth (HCT-15 colon): 93.9% | growth (HT29 colon): 105% | growth (SNB-75 CNS): 99% | growth (SNB-19 CNS): 103% | growth (U251 CNS): 97.6% | growth (PC-3 prostate): 98.9% | growth (SK-MEL-5 melanoma): 104% | growth (UACC-62 melanoma): 102% | growth (LOX IMVI melanoma): 95.3% | growth (SK-MEL-28 melanoma): 115%

COc1ccc(C2C=C(c3ccc(OC)c(OC)c3)N=C3SC=CN32)c(Br)c1 (stereo not given)
growth (HCT-15 colon): 41.9% | growth (HT29 colon): 33.7% | growth (SNB-75 CNS): 85.5% | growth (SNB-19 CNS): 73% | growth (U251 CNS): 43.7% | growth (PC-3 prostate): 48.9% | growth (SK-MEL-5 melanoma): 63.6% | growth (UACC-62 melanoma): 68.9% | growth (LOX IMVI melanoma): 23.3% | growth (SK-MEL-28 melanoma): 89.8%

O=C(Nc1cccc(-c2nc3ccccc3[nH]2)c1)c1cccc(NC(=O)c2ccco2)c1
growth (HCT-15 colon): 50.9% | growth (HT29 colon): 27.6% | growth (SNB-75 CNS): 72.2% | growth (SNB-19 CNS): 89.4% | growth (U251 CNS): 61.8% | growth (PC-3 prostate): 68.5% | growth (SK-MEL-5 melanoma): 43.4% | growth (UACC-62 melanoma): -71.7% (active) | growth (LOX IMVI melanoma): 41.8% | growth (SK-MEL-28 melanoma): 30.3%

CCOC(=O)/C(C#N)=C(/C)C1CC1
growth (HCT-15 colon): 98.6% | growth (HT29 colon): 112% | growth (SNB-75 CNS): 87.7% | growth (SNB-19 CNS): 110% | growth (U251 CNS): 100% | growth (PC-3 prostate): 97.3% | growth (SK-MEL-5 melanoma): 99.6% | growth (UACC-62 melanoma): 107% | growth (LOX IMVI melanoma): 106% | growth (SK-MEL-28 melanoma): 106%

O=C(O)CCCCSCCCCC(=O)O
growth (HCT-15 colon): 106% | growth (HT29 colon): 90.4% | growth (SNB-75 CNS): 95.7% | growth (SNB-19 CNS): 108% | growth (U251 CNS): 93.3% | growth (PC-3 prostate): 96.8% | growth (SK-MEL-5 melanoma): 93.9% | growth (UACC-62 melanoma): 109% | growth (LOX IMVI melanoma): 109% | growth (SK-MEL-28 melanoma): 114%

From PubChem BioAssay (NCI)
